# Source: PubChem BioAssay AID1671190 (National Center for Advancing Translational Sciences (NCATS), 2021)
# The whole screen tested about 580,000 compounds, of which about 6,100 (1.1%) were called active. Inconclusive results (about 15%) are left out. This is one part of a sample in which actives are shown more often than they occur. Values without a mark were called inactive. Calls come from the whole dose curve; as a rule, active = well fitted inhibition curve with a large enough effect; inconclusive = small, poorly fitted or top-dose-only effect, or another doubt; inactive = no such curve, though single readings can be large or run the other way.
# Biological target: Polyunsaturated fatty acid lipoxygenase ALOX12 (Homo sapiens) (UniProt P18054)
# Test: Primary qHTS assay for inhibitors of human arachidonate 12S-lipoxygenase (ALOX12): Round 2
# Settings: purified 12hLO, xylenol orange hydroperoxide absorbance; series mostly up to 108 µM; activity change, negative = inhibition: at the top concentration
# Method in brief: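 Purified human 12hLO (150 nM final) in 25 mM Hepes, 0.01% Triton X-100, pH 7.0 was preincubated 15 min at room temperature with compound. Then 40 uM arachidonic acid was added, 30 min. Hydroperoxide was read by Fe-XO absorbance ratio 573/405 nm.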
# % is set by controls: 0 for no effect and ±100 for the full control effect; potency is the fitted concentration of half-maximal effect.
# Sequence of Polyunsaturated fatty acid lipoxygenase ALOX12 (Homo sapiens) (P18054 whole entry, looked up): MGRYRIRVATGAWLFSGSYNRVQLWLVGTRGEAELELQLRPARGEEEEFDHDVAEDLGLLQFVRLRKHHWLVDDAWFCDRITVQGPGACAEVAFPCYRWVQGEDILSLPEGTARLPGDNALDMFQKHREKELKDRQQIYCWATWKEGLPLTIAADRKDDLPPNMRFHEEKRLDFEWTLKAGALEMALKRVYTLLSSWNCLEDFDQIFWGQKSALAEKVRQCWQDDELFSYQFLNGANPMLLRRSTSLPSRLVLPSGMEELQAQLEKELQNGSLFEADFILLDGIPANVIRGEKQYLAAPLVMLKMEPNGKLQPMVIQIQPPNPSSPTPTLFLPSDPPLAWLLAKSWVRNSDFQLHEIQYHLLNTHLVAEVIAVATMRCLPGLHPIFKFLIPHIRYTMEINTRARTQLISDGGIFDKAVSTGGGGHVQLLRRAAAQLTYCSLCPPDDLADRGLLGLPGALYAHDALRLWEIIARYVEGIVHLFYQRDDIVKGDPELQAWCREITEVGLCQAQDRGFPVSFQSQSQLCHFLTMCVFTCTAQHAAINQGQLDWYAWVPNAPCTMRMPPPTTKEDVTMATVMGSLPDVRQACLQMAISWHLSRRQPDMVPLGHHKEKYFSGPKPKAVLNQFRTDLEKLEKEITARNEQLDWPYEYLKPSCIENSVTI
SMILES,"activity change, negative = inhibition",Potency
COc1cc(C2/C(=C(\O)c3ccc4c(c3)CC(C)O4)C(=O)C(=O)N2Cc2ccco2)ccc1O (centres undefined),-13.7%,
CS(=O)(=O)c1ccc(-c2csc(NC3CCCCC3)n2)cc1,-2.88%,
N#Cc1ccc(-c2cccs2)nc1SCc1ccc(Br)cc1,-27.6%,
COc1ccc(Cc2nnc(SCc3nc4ccccc4c(=O)[nH]3)n2CC(C)C)cc1,5.98%,
O=C(CSc1nnc(-c2ccc(Cl)cc2)o1)N1CCC(c2ccccc2)=N1,-7.14%,
CCOc1ccc(-c2nc(CN3CCN(C(=O)Nc4ccccc4OC)CC3)c(C)o2)cc1,-12%,
CC1CCCC(NC(=O)c2c(F)cccc2F)C1C (centres undefined),5.84%,
N#Cc1ccccc1S(=O)(=O)N1CCN(C(=O)c2cc(-c3ccccc3)nn2-c2ccccc2)CC1,-13.3%,
Cc1cnc(C)n1CCN,43.7%,
CSc1ccccc1N=Cc1ccc(Cl)c(Cl)c1,3.85%,
COc1ccc(OC)c(/C=C/C(=O)Oc2ccccc2Cl)c1,29.8%,
Cc1ccc2[nH]cc(C(C(=O)O)N3CCN(S(=O)(=O)c4ccccc4)CC3)c2c1 (centres undefined),-23.2%,
CC(=O)N1CCC2(CCCN(Cc3ccccc3)C2)CC1,-19.8% [at 57.4 µM],
CC(C)(C)C(=O)N1CCC(c2nn(-c3ccc(F)cc3)c(=O)[nH]2)CC1,3.33% [at 176 µM],
COc1ccc(C(=O)N(Cc2ccccc2)c2ccc(C)cc2)cc1S(=O)(=O)N1CCOCC1,1.7%,
CCC1CCCCN1C(=O)Cn1cccc1-c1nc(-c2ccc(F)cc2)no1 (centres undefined),6.64%,
CCC1(C)Cc2c(sc3nnn(CC(=O)Nc4ccc(Cl)cc4)c(=O)c23)CO1 (centres undefined),5.01%,
COc1ccc(NC(=O)c2ccc(Br)o2)cc1NC(=O)c1ccccc1C,-25.8%,
CN1C(=O)c2ccc(NC(=O)C(F)(F)C(F)(F)C(F)(F)F)cc2C1=O,16.5%,
CCc1cccc(NC(=O)CC(C)C)c1,12.8%,
COc1cccc(CN2C[C@@H](F)[C@@H](OCc3nc4ccccc4n3C)C2)n1,100% [at 176 µM],
COc1ccc(/C(O)=C2/C(=O)C(=O)N(CC3CCCO3)C2c2ccc(OC)c(OC)c2)cc1 (centres undefined),,17.8 µM (active)
COc1cc(C2CC(=O)N3CN(Cc4ccccc4)CSC3=C2C#N)ccc1OCc1ccccc1 (centres undefined),,14.1 µM (active)
CC(C)(C)c1ccc(C(=O)NN=C2CCCCC2)cc1,48.6%,
COc1ccc(-n2c(-c3ccc(OC)c(OC)c3)n[nH]c2=S)cc1,,17.8 µM (active)
Cc1ccc(CS(=O)Cc2ccc(Cl)cc2)cc1 (centres undefined),-10.9%,

SMILES,"activity change, negative = inhibition",Potency
O=C(NCC1CCCCO1)C1(Oc2ccc(Cl)cc2)CCNCC1 (centres undefined),33.9%,
O=C(Cc1ccccc1)Nc1sc2c(c1C(=O)Nc1ccc(Br)cc1)CCC2,-16%,
Cc1ccc(NC(=O)c2oc(=O)c3ccccc3c2-c2ccccc2)c(C)c1,-8.51%,
O=[N+]([O-])/C=C/c1ccc2c(ccn2Cc2ccccc2)c1,-11.5%,
COc1ccc(COc2ccc(C(=O)O)cc2OC)cc1Br,-3.21%,
O=[N+]([O-])c1ccccc1CN1C[C@H](O)C[C@H]1c1nc(-c2ccc(F)cc2)no1,,39.8 µM (active)
CC(=O)Oc1ccc(N(C(C)=O)S(=O)(=O)c2ccc3ccccc3c2)cc1Br,0%,
COc1ccc(C)cc1NC(=O)NC(C(=O)N1CCc2ccccc21)C(C)C (centres undefined),-18.5%,
Cc1ccc(C2C3=C(CC(C)(C)CC3=O)Nc3nc(SCCC(C)C)[nH]c(=O)c32)s1 (centres undefined),30.9%,
Cc1nn(-c2ccc(F)cc2)c(Oc2ccccc2F)c1CCC(=O)NCC1CCCO1 (centres undefined),48.6%,
Clc1ccc(-c2nc(-c3ccc(Br)o3)no2)cc1,14.2%,
COc1c(O)cc2oc(-c3ccc(O)c(O)c3)cc(=O)c2c1O,,31.6 µM (active)
Cc1cc(Br)ccc1NC(=O)C1CCCCC1,0.587%,
COCC1CN(Cc2cn(C)c3ccc(OC)cc23)CC12CCNCC2 (centres undefined),19%,
Cc1cccc(NC(=O)c2cccc(C(=O)Nc3cccc(C)c3C)n2)c1C,,3.16 µM (active)
O=C1CC(c2ccccc2)C(c2ccccc2)=NN1 (centres undefined),2.96%,
CC(=O)C1=C(C)N(Cc2ccc(Cl)cc2)C(=S)NC1c1ccc(F)cc1 (centres undefined),,44.7 µM (active)
O=C(CSc1nc2ccccc2nc1N1CCCCC1)Nc1cccc(Br)c1,56.1%,
N#CCCn1cc(C(=O)CN2C(=O)NC3(CCOc4ccccc43)C2=O)c2ccccc21 (centres undefined),5.98%,
Cn1c(COc2ccc(Cl)cc2)nnc1SCC(O)COc1ccc(C(C)(C)C)cc1 (centres undefined),-24.4%,
O=C(NC1C2CC3CC(C2)CC1C3)c1cccc(Br)c1 (centres undefined),-20.3%,
CCCC1CCC(c2ccc(-c3ccc4c(n3)CCC(CCC)C4)cc2)CC1 (centres undefined),-17.4%,
CCC(Oc1ccc(Br)cc1)C(=O)O (centres undefined),-20.7%,
CCOC(=O)CSc1nnc(NC(=O)C2CC(=O)N(c3ccc(F)cc3)C2)s1 (centres undefined),,39.8 µM (active)
Cc1ccc2nc(N3C(=O)C(O)=C(C(=O)c4ccco4)C3c3cccc(O)c3)sc2c1 (centres undefined),,25.1 µM (active)
COc1cc(C2CC(=O)Nc3nc(-c4ccccc4)[nH]c(=O)c32)ccc1OCc1ccc(F)cc1 (centres undefined),5.03%,

SMILES,"activity change, negative = inhibition",Potency
O=C(COC(=O)/C=C/c1ccc(Cl)cc1)NC1CCS(=O)(=O)C1 (centres undefined),-5.54%,
CCCCCCCCCOc1ccc(C(=O)c2ccccc2)cc1,19.7%,
CCOC(=O)C1=C(c2ccccc2)N=C2SCC(=O)N2C1c1ccc(O)c(OC)c1 (centres undefined),16%,
Cc1ccc(C(=O)c2ccccc2C(=O)OCc2ccccc2Cl)cc1,-2.13%,
CCOc1ccc(C(=O)N(CCN(C)C)CC(=O)OC(C)(C)C)cc1,-10.9%,
Cc1ccccc1N/N=C/c1ccc(N2CCOCC2)cc1,,7.08 µM (active)
O=C(Cn1nc(C(=O)O)c2ccccc2c1=O)Nc1cc(F)ccc1F,-13.9%,
CCOc1cc(C2/C(=C(/O)c3ccc(S(=O)(=O)N4CCCCC4)cc3)C(=O)C(=O)N2CCOC)ccc1O (centres undefined),-11.4%,
CC(=O)Nc1cccc(C(=O)N2CCC3(CC2)NC(=O)N(c2cccc(Cl)c2)N3)c1,,1.41 µM (active)
CCc1nnc(NS(=O)(=O)c2ccc(NC(=S)NC(=O)c3cccs3)cc2)s1,,22.4 µM (active)
O=C(CN1CCN(S(=O)(=O)c2cc(Cl)ccc2Cl)CC1)c1ccc(O)c(O)c1,,1.41 µM (active)
O=C(CN1CCN(S(=O)(=O)c2cccc(Cl)c2)CC1)N1CCCCC1,0%,
Cc1cccnc1CN(C(=O)c1cc(COc2ccccc2)[nH]n1)C(C)C,42.5%,
CC(C)(CNC(=O)c1ccccc1)CNC(=O)c1ccccc1,3.22%,
CCn1c(SCC(=O)Nc2sc(C)c(C)c2C#N)nnc1C1CC1,-2.97%,
Cc1ccc(S(=O)(=O)/N=C(/NC(=S)Nc2c(C)n(C)n(-c3ccccc3)c2=O)c2ccccc2)cc1,,28.2 µM (active)
COCCN1C(=O)C(=O)/C(=C(/O)c2ccc(S(=O)(=O)N3CCCCC3)cc2)C1c1ccc(OC)c(OC)c1 (centres undefined),,14.1 µM (active)
COc1ccc(OC)c(NC(=O)/C=C/c2ccc(C)o2)c1,-4.21%,
Fc1ccccc1COc1ccc(-c2nnco2)cc1,0.307%,
Cc1csc(NC(=S)Nc2cccc(Cl)c2)n1,,8.91 µM (active)
CCc1nnsc1C(=O)N(C)CCOc1ccccc1,-7.12%,
Cc1ccc(-c2cn3nc(N4CCCC(C(=O)NCCc5cccs5)C4)sc3n2)cc1 (centres undefined),-18.5%,
Cc1ccc2cc(C)c(Nc3cccc(C)c3C)nc2c1,0.82%,
CC(C)Oc1ccc(C(=O)NC(C)(C)CO)cc1,-27.6%,
O=C(N[C@H](Cc1ccccc1)C(=O)N1CCCN(Cc2cccs2)CC1)[C@H]1O[C@@H](n2ccc(=O)[nH]c2=O)[C@H](O)[C@@H]1O,8.24%,
O=C(c1ccco1)N1CCN=C1SCc1cccc(Cl)c1,-7.97%,

SMILES,"activity change, negative = inhibition",Potency
O=C(COc1ccc(F)cc1Cl)Nc1ncn[nH]1,77.9%,
COc1ccccc1NC(=O)c1cc2ccccc2cc1OCC(N)=O,,35.5 µM (active)
NC1=C([N+](=O)[O-])C(c2ccccc2)C2=C(CCCC2=O)O1 (centres undefined),10.4%,
CN(Cc1ccc(F)cc1F)C(=O)COc1ccc2ccc(=O)oc2c1,-53.2%,
Cc1cccc(NC(=O)CSc2nc(-c3ccco3)cc(C(F)(F)F)n2)c1C,-12.8%,
COc1cccc(NC(=O)C2(C#N)CCCC2)c1,43.9%,
CCN(C(=O)CCc1c[nH]c2ccccc12)c1ccc(F)cc1,-27.9%,
CCCCc1c(C)nc2c(C)cccc2c1SCC(=O)O,80.1%,
O=C(O)COc1ccc(-c2nccc3c2C(=O)N(Cc2c[nH]c4ccccc24)CC(COc2ccc(F)c(F)c2)O3)cc1 (centres undefined),6.07%,
CS(=O)(=O)c1ccc(C(=O)NNC(=O)c2cccs2)cc1,3.89%,
Cc1ccc(NC(=O)c2n[nH]c(=O)c3ccccc23)c(C)c1,-13.1%,
COc1cccc(C2C(C#N)=C(N)OC3=C2S(=O)(=O)N(C)c2ccccc23)c1OC (centres undefined),-1.38%,
Cc1[nH]c2ccccc2c1C=O,8.16%,
CC(C)c1noc(C(C)Sc2nc(C3CC3)nc3ccccc23)n1 (centres undefined),7.22%,
CCN(CC)S(=O)(=O)c1ccc2c(c1)c(=O)n(CC(=O)N1CCCCCC1)c(=O)n2C,3.26%,
c1cc(CN2CCc3c(sc4ncnc(N5CCOCC5)c34)C2)ccn1,80.3%,
CCOc1ccccc1NC(=O)c1cnc2ccccc2n1,-89%,
c1ccc(-c2noc(-c3ccco3)n2)cc1,1.51%,
COc1ccc2c(C)c(CC(=O)Nc3nnc(C)s3)c(=O)oc2c1OC,-5.78%,
O=[N+]([O-])c1cccc(-c2noc([C@@H]3C[C@@H](O)CN3Cc3cccnc3)n2)c1,-5.09% [at 176 µM],
COc1cccc(-c2nc3nc(C)cc(C)n3c2NC2CCCCC2)c1,-25%,
CSc1nc(-c2cccs2)cc(C(F)(F)F)n1,-24.3%,
COc1ccccc1-c1cc(NCc2cccs2)ncn1,-0.248%,
COc1ccc(-c2noc(CNC(=O)COc3cccc(C)c3C)n2)cc1OC,19.2%,
COc1cccc(CN(C(=O)c2oc3cc(Br)ccc3c2C)C2CCS(=O)(=O)C2)c1 (centres undefined),-12.2%,
COc1ccc(C2=CC(c3ccccc3Cl)n3nc(-c4ccc(Cl)cc4)nc3N2)cc1 (centres undefined),,5.01 µM (active)
